Experiments:
Assay in all cases: phage ELISA signal ratio (GST-PRM binding over GST background); higher = stronger binding of peptide-phage to the PRM
[1] = target: T1, NR2C1 355-603 Hormone_recep (domain begin residue: 355, domain end residue: 603), P13056
T1 chain: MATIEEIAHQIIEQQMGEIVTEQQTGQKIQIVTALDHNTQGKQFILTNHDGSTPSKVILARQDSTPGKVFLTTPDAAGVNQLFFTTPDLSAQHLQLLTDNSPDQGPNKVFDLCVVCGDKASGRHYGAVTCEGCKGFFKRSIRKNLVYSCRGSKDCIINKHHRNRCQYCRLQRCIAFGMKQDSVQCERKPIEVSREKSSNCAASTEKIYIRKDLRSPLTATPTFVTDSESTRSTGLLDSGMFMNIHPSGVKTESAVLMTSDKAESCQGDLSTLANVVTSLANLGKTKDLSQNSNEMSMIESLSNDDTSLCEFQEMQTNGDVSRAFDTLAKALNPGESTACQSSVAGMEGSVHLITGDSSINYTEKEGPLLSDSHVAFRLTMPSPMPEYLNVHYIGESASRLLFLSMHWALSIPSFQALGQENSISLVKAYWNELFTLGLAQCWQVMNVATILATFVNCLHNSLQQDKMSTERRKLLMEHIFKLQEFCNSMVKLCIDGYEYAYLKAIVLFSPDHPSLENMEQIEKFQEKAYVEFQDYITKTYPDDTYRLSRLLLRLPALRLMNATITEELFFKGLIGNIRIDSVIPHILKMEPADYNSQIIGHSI
Procedure, shortened: (§1)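 Each value is the phage ELISA signal on the glutathione S-transferase (GST)-domain fusion divided by the signal on GST alone. Human peptide recognition domains were expressed in 96-well plates, fused to the C-terminus of GST, and selected against an M13 phage library carrying randomized, cysteine-free, glycine-flanked hexadecapeptides on the gene-8 major coat protein. After five selection rounds, approximately 48 individual clones from rounds 4 and 5 were tested by phage ELISA, and positive clones were sequenced.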

[2] = target: PABPC1 544-623 PABP (domain begin residue: 544, domain end residue: 623)
Procedure, shortened: as §1

[3] = target: T2, NXT1 1-140 NTF2 (domain begin residue: 1, domain end residue: 140), Q9UKK6
T2 chain: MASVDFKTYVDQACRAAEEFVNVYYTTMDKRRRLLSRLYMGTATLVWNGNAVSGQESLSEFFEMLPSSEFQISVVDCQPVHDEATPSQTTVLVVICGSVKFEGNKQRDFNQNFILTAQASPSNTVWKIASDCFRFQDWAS
Procedure, shortened: as §1

[4] = target: T3, NR1H3 204-447 Hormone_recep (domain begin residue: 204, domain end residue: 447), Q13133
T3 chain: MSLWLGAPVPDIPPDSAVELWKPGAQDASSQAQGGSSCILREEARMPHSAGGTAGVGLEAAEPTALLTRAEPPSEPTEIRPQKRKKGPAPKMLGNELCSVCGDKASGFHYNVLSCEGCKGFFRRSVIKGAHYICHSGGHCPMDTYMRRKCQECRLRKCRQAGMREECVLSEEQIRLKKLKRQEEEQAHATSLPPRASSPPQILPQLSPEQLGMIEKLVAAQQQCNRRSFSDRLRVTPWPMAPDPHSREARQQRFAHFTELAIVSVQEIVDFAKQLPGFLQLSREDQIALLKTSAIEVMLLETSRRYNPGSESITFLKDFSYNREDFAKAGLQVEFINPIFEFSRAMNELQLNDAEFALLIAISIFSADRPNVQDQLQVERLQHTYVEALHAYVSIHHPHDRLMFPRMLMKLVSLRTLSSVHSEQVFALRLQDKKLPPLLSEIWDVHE
Procedure, shortened: as §1

[5] = target: NXF1 203-359 LRR_1 (domain begin residue: 203, domain end residue: 359)
Procedure, shortened: as §1

[6] = target: T4, NR1H4 256-474 Hormone_recep (domain begin residue: 256, domain end residue: 474), Q96RI1
T4 chain: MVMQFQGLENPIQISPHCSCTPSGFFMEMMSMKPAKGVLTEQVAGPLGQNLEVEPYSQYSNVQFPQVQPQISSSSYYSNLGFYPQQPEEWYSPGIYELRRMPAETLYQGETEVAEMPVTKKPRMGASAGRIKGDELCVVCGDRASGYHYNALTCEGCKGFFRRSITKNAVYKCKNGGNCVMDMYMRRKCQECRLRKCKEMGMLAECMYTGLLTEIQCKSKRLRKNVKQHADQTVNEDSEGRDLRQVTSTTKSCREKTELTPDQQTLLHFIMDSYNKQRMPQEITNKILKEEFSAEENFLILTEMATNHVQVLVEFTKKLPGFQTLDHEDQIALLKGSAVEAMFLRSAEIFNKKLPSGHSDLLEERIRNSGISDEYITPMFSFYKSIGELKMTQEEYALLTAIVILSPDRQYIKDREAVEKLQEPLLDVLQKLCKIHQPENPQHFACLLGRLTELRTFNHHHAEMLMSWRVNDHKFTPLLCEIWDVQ
Procedure, shortened: as §1

[7] = target: T5, NR4A2 327-598 Hormone_recep (domain begin residue: 327, domain end residue: 598), P43354
T5 chain: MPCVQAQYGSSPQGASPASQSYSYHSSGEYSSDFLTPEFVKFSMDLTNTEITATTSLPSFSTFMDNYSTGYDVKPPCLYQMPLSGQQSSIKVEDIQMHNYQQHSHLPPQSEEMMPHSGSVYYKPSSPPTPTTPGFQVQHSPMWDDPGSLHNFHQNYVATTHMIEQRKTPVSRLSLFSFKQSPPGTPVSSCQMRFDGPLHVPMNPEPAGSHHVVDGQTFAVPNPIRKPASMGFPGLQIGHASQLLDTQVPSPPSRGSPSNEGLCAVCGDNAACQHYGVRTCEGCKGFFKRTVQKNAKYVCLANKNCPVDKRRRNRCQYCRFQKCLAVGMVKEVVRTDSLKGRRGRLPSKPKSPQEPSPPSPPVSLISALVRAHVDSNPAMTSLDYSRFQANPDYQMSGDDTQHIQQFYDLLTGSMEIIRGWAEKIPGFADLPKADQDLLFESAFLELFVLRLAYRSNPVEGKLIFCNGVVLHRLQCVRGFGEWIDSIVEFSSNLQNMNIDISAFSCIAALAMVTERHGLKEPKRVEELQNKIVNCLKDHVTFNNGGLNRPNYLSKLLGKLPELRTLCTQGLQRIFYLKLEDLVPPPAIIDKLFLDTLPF
Procedure, shortened: as §1

[8] = target: NXF1 565-619 TAP_C (domain begin residue: 565, domain end residue: 619)
Procedure, shortened: as §1

[9] = target: T6, NR4A3 356-626 Hormone_recep (domain begin residue: 356, domain end residue: 626), Q92570
T6 chain: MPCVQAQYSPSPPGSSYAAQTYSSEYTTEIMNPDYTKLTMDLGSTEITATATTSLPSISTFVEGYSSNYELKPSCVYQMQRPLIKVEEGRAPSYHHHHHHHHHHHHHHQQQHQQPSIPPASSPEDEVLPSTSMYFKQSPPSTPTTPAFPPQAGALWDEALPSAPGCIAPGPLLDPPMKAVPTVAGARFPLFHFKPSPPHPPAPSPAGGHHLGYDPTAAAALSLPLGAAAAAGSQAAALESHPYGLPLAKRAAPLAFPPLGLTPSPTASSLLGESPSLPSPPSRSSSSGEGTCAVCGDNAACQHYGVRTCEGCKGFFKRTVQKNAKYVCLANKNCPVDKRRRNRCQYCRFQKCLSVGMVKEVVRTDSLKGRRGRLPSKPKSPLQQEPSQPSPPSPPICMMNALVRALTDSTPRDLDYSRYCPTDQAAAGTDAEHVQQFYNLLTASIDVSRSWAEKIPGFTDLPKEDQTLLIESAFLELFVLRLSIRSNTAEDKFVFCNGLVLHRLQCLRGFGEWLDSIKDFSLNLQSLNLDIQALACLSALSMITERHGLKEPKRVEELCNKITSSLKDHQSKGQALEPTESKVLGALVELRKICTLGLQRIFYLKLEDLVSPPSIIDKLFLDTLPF
Procedure, shortened: as §1

[10] = target: T7, NUP98 730-880 Nucleoporin2 (domain begin residue: 730, domain end residue: 880), P52948
T7 chain: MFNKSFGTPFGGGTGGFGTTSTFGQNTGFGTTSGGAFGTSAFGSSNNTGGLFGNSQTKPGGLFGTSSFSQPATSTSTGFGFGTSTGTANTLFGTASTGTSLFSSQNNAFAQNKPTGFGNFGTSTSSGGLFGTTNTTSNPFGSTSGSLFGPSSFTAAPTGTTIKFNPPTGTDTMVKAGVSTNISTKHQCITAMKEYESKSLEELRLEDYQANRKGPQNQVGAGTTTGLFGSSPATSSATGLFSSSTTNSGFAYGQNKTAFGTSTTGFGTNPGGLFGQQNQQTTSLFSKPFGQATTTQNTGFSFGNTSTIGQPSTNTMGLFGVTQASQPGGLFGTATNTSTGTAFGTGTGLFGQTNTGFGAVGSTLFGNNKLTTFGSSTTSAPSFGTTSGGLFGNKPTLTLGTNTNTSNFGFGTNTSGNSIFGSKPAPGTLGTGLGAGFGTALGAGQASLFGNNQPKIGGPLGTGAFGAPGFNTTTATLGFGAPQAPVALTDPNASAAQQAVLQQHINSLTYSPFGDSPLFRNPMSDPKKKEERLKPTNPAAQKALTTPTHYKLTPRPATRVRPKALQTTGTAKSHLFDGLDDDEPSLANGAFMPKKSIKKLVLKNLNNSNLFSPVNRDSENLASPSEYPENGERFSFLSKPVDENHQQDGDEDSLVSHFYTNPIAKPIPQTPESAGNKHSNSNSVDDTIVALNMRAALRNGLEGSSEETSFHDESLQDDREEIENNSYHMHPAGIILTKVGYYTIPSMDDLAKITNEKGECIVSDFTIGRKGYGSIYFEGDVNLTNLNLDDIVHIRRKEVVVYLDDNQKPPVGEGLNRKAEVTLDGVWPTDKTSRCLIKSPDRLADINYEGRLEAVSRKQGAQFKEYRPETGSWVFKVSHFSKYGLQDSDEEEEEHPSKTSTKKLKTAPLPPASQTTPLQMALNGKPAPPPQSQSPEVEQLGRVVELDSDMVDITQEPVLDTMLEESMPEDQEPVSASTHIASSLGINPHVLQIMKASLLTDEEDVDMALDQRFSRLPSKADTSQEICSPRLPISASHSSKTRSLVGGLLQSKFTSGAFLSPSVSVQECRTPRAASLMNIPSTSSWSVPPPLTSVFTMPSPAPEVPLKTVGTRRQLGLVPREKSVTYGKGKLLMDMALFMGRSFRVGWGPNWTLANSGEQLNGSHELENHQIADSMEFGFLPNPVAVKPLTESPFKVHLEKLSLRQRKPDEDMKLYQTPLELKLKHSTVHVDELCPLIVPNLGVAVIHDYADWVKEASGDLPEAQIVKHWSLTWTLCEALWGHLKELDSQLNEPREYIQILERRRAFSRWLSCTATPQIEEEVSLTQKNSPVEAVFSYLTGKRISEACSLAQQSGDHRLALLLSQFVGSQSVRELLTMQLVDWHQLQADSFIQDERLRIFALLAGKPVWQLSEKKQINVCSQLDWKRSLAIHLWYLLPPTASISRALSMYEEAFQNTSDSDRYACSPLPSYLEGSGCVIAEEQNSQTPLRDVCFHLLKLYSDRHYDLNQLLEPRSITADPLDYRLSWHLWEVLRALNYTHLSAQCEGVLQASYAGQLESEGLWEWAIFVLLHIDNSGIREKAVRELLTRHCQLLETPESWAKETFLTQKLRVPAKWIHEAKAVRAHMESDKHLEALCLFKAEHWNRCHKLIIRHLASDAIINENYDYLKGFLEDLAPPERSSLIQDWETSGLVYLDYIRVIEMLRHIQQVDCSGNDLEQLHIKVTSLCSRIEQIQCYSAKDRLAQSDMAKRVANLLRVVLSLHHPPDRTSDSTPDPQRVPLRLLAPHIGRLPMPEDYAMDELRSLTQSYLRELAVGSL
Procedure, shortened: as §1

WGPFLSFQYAVDPTQE
phage ELISA signal ratio [1]: 19.1

KPVPSFWVDWHVQAMT
phage ELISA signal ratio [2]: 20.9

MWIYNEKWDMFLPYKL
phage ELISA signal ratio [3]: 20.3

SADSMYPELDWLVWAM
phage ELISA signal ratio [4]: 10

FETLWARHAQGQTQVE
phage ELISA signal ratio [5]: 22

LAFGEWLDKEIGLAYF
phage ELISA signal ratio [6]: 14.3

LNDSEQWFTWAYKYVD
phage ELISA signal ratio [7]: 9.75

DYPEVEWLTQQWDFWS
phage ELISA signal ratio [4]: 17

SMEMMNFTWDPEWFIE
phage ELISA signal ratio [8]: 12.9

FEELWLKHTAVSKTTE
phage ELISA signal ratio [5]: 32.5

AAPGSWDYSLLEFHYL
phage ELISA signal ratio [1]: 3.03

SPFDFWPLQSWWFKTM
phage ELISA signal ratio [7]: 9.75

LPGEYNMMEWRQAVMG
phage ELISA signal ratio [2]: 3.49

GDFGPDWFSFAWTEEM
phage ELISA signal ratio [8]: 13.4

DIPFSFQWSTDMHPVS
phage ELISA signal ratio [8]: 6.7

VQMWSFEQIWVEHMMG
phage ELISA signal ratio [5]: 20.1

EIEEFSFTWQPEWEVR
phage ELISA signal ratio [8]: 8.54

GWSPWYEGRGVDWMTW
phage ELISA signal ratio [7]: 5.78

QEWQAWMLSMEEGEMM
phage ELISA signal ratio [4]: 15.5

QQEPWWWMDWDFQQAE
phage ELISA signal ratio [9]: 4.47

AFKQLMFHVIGEEYSV
phage ELISA signal ratio [7]: 30.5

EFINFTWMEAMGTPNS
phage ELISA signal ratio [8]: 13.2

WQEWLDYTVESQYTLV
phage ELISA signal ratio [6]: 7.27

WFGWDAQMTEQEDELW
phage ELISA signal ratio [10]: 5.91

MAGPESLNFSWDYIMN
phage ELISA signal ratio [8]: 13.4

MWEPELYDDFHEAVTY
phage ELISA signal ratio [10]: 18.1

VVQIEGFDFQWKPEWF
phage ELISA signal ratio [8]: 13.2

YPEIAWLQQMMQSDSR
phage ELISA signal ratio [4]: 28.4

— the supplement of paper PMC7724964
